Assay results from PubChem BioAssay (EPA / NIEHS).
Inconclusive results are not listed. Calls of active or inactive are those of the source. Rule for the calls: active = hit-call score of the fitted dose curve at least 0.9, where 1 is the maximum; inconclusive = response in the unintended direction; inactive = score below 0.9.

Key:
[1] = biological target: Cellular tumor antigen p53 (Homo sapiens) (UniProt P04637); assay: TOX21_p53_BLA_p2_ratio: Tox21 HCT-116 p53 Agonism Beta-lactamase Assay, Ratio, Phase 2 (AID 2283592)
Method in brief: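 DMSO-normalized, positive-direction endpoint derived from the 460 nm/530 nm FRET ratio in HCT116 p53 beta-lactamase reporter cells exposed 16 h at 37C and loaded with CCF4-AM for 2 h.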

[2] = TOX21_p53_BLA_p3_viability: Viability Assessment in the Tox21 HCT-116 p53 Agonism Beta-lactamase Assay, Phase 3 (AID 2283593);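 note: cells exposed to compound for 16 h before reading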
Method in brief: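 HCT-116 cells (4000/well) rested 5 h at 37C, then got DMSO compounds by pin tool (217-fold dilution) for 16 h at 37C, 5% CO2. After the bla read, CellTiter-Glo was added and luminescence read at 30 min, room temperature.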

[3] = biological target: Cellular tumor antigen p53 (Homo sapiens) (UniProt P04637); assay: TOX21_p53_BLA_p3_ratio: Tox21 HCT-116 p53 Agonism Beta-lactamase Assay, Ratio, Phase 3 (AID 2283596)
Method in brief: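 Cells were seeded at 4000/well, rested 5 h at 37C, then dosed with DMSO compound solutions (217-fold dilution) for 16 h. CCF4-AM substrate was loaded for 2 h at room temperature, and the 460/530 nm emission ratio was fitted for gain of signal versus DMSO.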

[4] = TOX21_p53_BLA_p4_viability: Viability Assessment in the Tox21 HCT-116 p53 Agonism Beta-lactamase Assay, Phase 4 (AID 2283597);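 note: hits lower the luminescence signal meaning cytotoxicity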
Method in brief: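 In this multiplexed secondary endpoint, HCT116 cells (4000 per well, compound at 5 h, 16 h treatment) received CellTiter-Glo after the beta-lactamase read. Luminescence after 30 min RT reflects ATP, and falling signal marks cytotoxicity.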

[5] = biological target: Cellular tumor antigen p53 (Homo sapiens) (UniProt P04637); assay: TOX21_p53_BLA_p5_ratio: Tox21 HCT-116 p53 Agonism Beta-lactamase Assay, Ratio, Phase 5 (AID 2283599)
Method in brief: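 HCT-116 cells carrying a p53-inducible beta-lactamase reporter were seeded at 4000 cells/well and dosed after 5 h with compound in DMSO (217-fold dilution). After 16 h at 37C, CCF4-AM substrate was added for 2 h, and the 460/530 nm emission ratio was scored as gain-of-signal versus DMSO.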

[6] = TOX21_p53_BLA_p5_viability: Viability Assessment in the Tox21 HCT-116 p53 Agonism Beta-lactamase Assay, Phase 5 (AID 2283600)
Method in brief: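 Here cell health was gauged by ATP levels in wells holding 4000 cells, each treated 16 h with DMSO-delivered compounds at 217-fold dilution; reduced luminescence marked toxicity.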

[7] = biological target: Cellular tumor antigen p53 (Homo sapiens) (UniProt P04637); assay: TOX21_p53_BLA_p4_ratio: Tox21 HCT-116 p53 Agonism Beta-lactamase Assay, Ratio, Phase 4 (AID 2283601)
Method in brief: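 HCT116 cells carrying an inducible beta-lactamase reporter were plated at 4000 cells/well, rested 5 h, then exposed to compounds in DMSO (217-fold dilution) for 16 h at 37C. CCF4-AM substrate was loaded 2 h at room temperature; 460/530 nm emission ratio scored gain-of-signal versus DMSO.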

Cellular tumor antigen p53 (Homo sapiens), sequence (P04637 whole entry, looked up): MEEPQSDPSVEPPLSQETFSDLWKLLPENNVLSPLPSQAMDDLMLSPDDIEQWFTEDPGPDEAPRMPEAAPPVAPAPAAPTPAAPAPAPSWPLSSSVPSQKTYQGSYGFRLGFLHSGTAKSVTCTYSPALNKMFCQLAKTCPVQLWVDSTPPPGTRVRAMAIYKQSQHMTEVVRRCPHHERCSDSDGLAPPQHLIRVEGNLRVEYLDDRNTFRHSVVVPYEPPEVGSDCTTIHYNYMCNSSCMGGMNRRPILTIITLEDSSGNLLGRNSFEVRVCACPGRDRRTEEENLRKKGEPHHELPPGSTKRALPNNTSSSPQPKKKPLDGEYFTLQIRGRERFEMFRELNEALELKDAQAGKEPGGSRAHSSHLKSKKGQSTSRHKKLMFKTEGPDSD

Compound | outcome [1] | outcome [2] | outcome [3] | outcome [4] | outcome [5] | outcome [6] | outcome [7] | AC50 [1] | AC50 [3] | AC50 [5] | AC50 [7]
CN[C@@H]1[C@@H](O[C@H]2O[C@H](CO)[C@@H](N)[C@H](O)[C@H]2O)O[C@H]2C[C@@H](N)[C@@H](O[C@H]3[C@H](O)[C@@H](O)[C@H](N)C[C@@H]3N)O[C@@H]2[C@@H]1O | inactive | inactive | inactive | inactive | inactive | inactive | inactive |  |  |  | 
CCOC(=O)c1c(N)sc2c1CCN(Cc1ccccc1)C2 | inactive | inactive | inactive | inactive | inactive | inactive | inactive |  |  |  | 
CC(C)(C)S | inactive | inactive | inactive | inactive | inactive | inactive | inactive |  |  |  | 
COc1ccc(-c2noc(CC(=O)O)c2-c2ccc(OC)cc2)cc1 | inactive | inactive | inactive | inactive | inactive | inactive | inactive |  |  |  | 
CC(C)(C)C(=O)OCOC(=O)[C@@H]1N2C(=O)[C@@H](N=CN3CCCCCC3)[C@H]2SC1(C)C | inactive | inactive | inactive | inactive | inactive | inactive | inactive |  |  |  | 
Cc1ccc(C(=O)C(C)CN2CCCCC2)cc1 (centres undefined) | inactive | inactive | inactive | inactive | inactive | inactive | inactive |  |  |  | 
CC(=O)O[C@H]1C(=O)[C@@]2(C)[C@H]([C@H](OC(=O)c3ccccc3)[C@]3(O)C[C@H](OC(=O)[C@H](O)[C@@H](NC(=O)c4ccccc4)c4ccccc4)C(C)=C1C3(C)C)[C@]1(OC(C)=O)CO[C@@H]1C[C@@H]2O |  | inactive |  | inactive |  | inactive |  | 0.179 µM (active) | 0.00826 µM (active) | 4.57 µM (active) | 0.00702 µM (active)
CCCC(=O)N1CCCN(c2nc(N)c3cc(OC)c(OC)cc3n2)CC1 | inactive | inactive | inactive | inactive | inactive | inactive | inactive |  |  |  | 
CCCN1CCCC[C@H]1C(=O)Nc1c(C)cccc1C | inactive | inactive | inactive | inactive | inactive | inactive | inactive |  |  |  | 
O=S(=O)(O)c1cc(I)c(O)c2ncccc12 | inactive | inactive | inactive | inactive | inactive | inactive | inactive |  |  |  | 
O=C(O)c1nc(=O)[nH]c(=O)[nH]1 | inactive | inactive | inactive | inactive | inactive | inactive | inactive |  |  |  | 
O=[N+]([O-])c1cccc(S(=O)(=O)O)c1 | inactive | inactive | inactive | inactive | inactive | inactive | inactive |  |  |  | 
